The results in this text go back to PubChem BioAssay (NCATS).

Assay [1] in a line: Drug repurposing screens with cells derived from glioblastoma tumor samples (AID 1345199). For activity, negative = cell killing: % is set by controls: 0 for no effect and ±100 for the full control effect. Note: nearly all actives have a fitted effect of over 40% in size. Note: potency is the fitted concentration of half-maximal effect. The settings on record: GBM patient neurospheres viability, ATP luminescence, 48 h. A digest of the protocol:
(§1)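 Primary testing used CD133+ neurospheres from four GBM patients, seven concentrations, 48 h exposure and ATP-based viability; confirmation added three slower-growing patient lines.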

The next assay relates to astro (control astrocytes). The description is as above. As to conditions: viability, ATP luminescence, 48 h; series mostly up to 45.9 µM. A digest of the protocol:
as §1

Assay [2] concerns the target Nuclear receptor subfamily 1 group I member 2 (Rattus norvegicus) (UniProt Q9R1A7). The experiment in a line: qHTS assay for small molecule activators of the rat pregnane X receptor (rPXR) signaling pathway (AID 651751; call rule not given here; note: 0% is about no effect). The settings on record: rPXR reporter cells, luciferase (One-Glo), 24 h. For orientation: Quantitative high-throughput screening tests each substance at several concentrations.

Assay [3] can be described thus: qHTS assay for small molecule activators of the human pregnane X receptor (PXR) signaling pathway (AID 720659; call rule not given here; note: 0% is about no effect). As to conditions: DPX-2 HepG2 CYP3A4-luciferase, 24 h; series mostly up to 92.3 µM.
The nature of assay [4]: qHTS assay to identify inhibitors of the type 1 interferon - major histocompatibility complex class I in skeletal muscle: Counter screen cell viability and HiBit confirmation (AID 1347412). Note: % is set by controls: 0 for no effect and ±100 for the full control effect; nearly all actives have a fitted effect of over 60% in size. As to conditions: iHSKM muscle cells + IFN-b, HiBiT or CellTiter-Glo, 24 h; Potency: HiBiT; Viability, at 45.9 µM (top of the series). Put shortly: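 Duplicate plates, pinned identically: one read for HiBiT-tagged endogenous HLA-B luminescence, the other for ATP-content viability via CellTiter Glo. Cells were genome-engineered human myoblasts given 4 ng/ml IFN-b; compounds 12-pt, 1:3 from 46 uM final; 24 hr exposure.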

Setting [5] is: at 45.9 µM (top of the series), tumour line B.
The mark [6] stands for this setting: at 45.9 µM (top of the series), tumour line D.
The mark [7] stands for this setting: at 46.1 µM (top of the series), tumour line C.
Where [8] appears, read: at 91.6 µM (top of the series), tumour line B.
[9] abbreviates: at 91.6 µM (top of the series), tumour line D.
The mark [10] stands for this setting: at 99.2 µM (top of the series), tumour line C.
The mark [11] stands for this setting: at 46 µM (top of the series), tumour line A.

Several values for one entry are separate records, joined by “and”; a condition that tells them apart may be missing. Equal entries are not always repeated. Values without a mark were called inactive. Inconclusive results are not listed. Some compounds were tested as several samples or in several runs, with calls that do not always agree. Activity calls are given as the source filed them. Unless noted, calls come from the whole dose curve; as a rule, active = well fitted curve in the direction sought with a large enough effect; inconclusive = small, poorly fitted or top-dose-only effect, or another doubt; inactive = no such curve, though single readings can be large; an effect the other way counts as inactive or inconclusive.

Nuclear receptor subfamily 1 group I member 2 (Rattus norvegicus), sequence (Q9R1A7 whole entry, looked up): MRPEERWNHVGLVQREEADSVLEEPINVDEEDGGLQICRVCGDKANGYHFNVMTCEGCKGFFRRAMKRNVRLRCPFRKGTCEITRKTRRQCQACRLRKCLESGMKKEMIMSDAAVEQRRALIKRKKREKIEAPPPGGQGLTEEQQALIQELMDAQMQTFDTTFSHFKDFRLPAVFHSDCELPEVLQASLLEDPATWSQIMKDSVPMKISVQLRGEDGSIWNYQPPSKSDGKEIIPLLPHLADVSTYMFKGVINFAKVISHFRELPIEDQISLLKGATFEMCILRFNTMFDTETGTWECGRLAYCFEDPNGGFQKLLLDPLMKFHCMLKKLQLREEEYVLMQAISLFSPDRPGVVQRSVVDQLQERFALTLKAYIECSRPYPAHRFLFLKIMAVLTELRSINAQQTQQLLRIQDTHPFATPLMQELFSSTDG

Regarding `CN(CC1(C)CCCO1)S(=O)(=O)c1ccc(Cl)c(S(N)(=O)=O)c1` (centres undefined), the values for the activity, negative = cell killing in assay [1] (setting [5]), in assay [1] (setting [6]) and in assay [1] (setting [7]) were -9.01%, -23.5% and 16.1%, respectively. In the assay on astro, the Potency entry was “inactive”.
As for `CC(C)C(C)(C)C(C)(C)C(C)(C)S`, the activity, negative = cell killing in assay [1] (setting [8]) is -9.39%; in assay [1] (setting [9]), -2.43%; in assay [1] (setting [10]), -11.4%. Moreover, the Potency in assay [1] (tumour line A) was 28.2 µM (active). In addition, the Potency entry with astro is “inactive”. Also, the max response in assay [2] was -1.2% and -1.45%. Moreover, in assay [3], the outcome was inactive.
Take `N#C/C(=C1/SC[C@@H](c2ccc(Cl)cc2Cl)S1)n1ccnc1`: the activity, negative = cell killing in assay [1] (setting [5]) was -20.5% and -14.1%. Moreover, the Potency was 11.2 µM (active) and 20 µM (active) in assay [1] (tumour line A); 11.2 µM (active) in assay [1] (tumour line D). In the assay on astro, the Potency entry was “inactive”.
Take `O=S(=O)(O)c1ccc2nc(-c3ccccc3)[nH]c2c1`: the activity, negative = cell killing in assay [1] (setting [5]) was -3.28%; in assay [1] (setting [6]) it was -9.15%; in assay [1] (setting [7]), -23.9%. Moreover, in the assay on astro, the Potency entry is “inactive”.
As to `CC(=O)OCC(=O)Nc1cc(C#N)cc(NC(=O)COC(C)=O)c1Cl`, the activity, negative = cell killing in assay [1] (setting [5]) is -11%; in assay [1] (setting [6]) it was -1.03%; in assay [1] (setting [7]), -3.42%. For the same compound, the Potency entry in the assay with astro is “inactive”.
For the compound `CCCCNc1ccc(C(=O)OCCN(CC)CC)cc1`, in assay [1] (setting [7]), the activity, negative = cell killing is -27.5%. Moreover, the Potency in assay [1] (tumour line A) and in assay [1] (tumour line D) was 14.1 µM (active) throughout. Besides, the Potency entry with astro was “inactive”.
With `CCO[C@H](Cc1ccc(OCCc2ccc(OS(C)(=O)=O)cc2)cc1)C(=O)O`, the activity, negative = cell killing was -8.78% in assay [1] (setting [5]), -11.2% in assay [1] (setting [6]) and -26% in assay [1] (setting [7]). Moreover, in assay [1] (tumour line A), the Potency was 14.1 µM (active). Also, the Potency result with astro is “inactive”.
As for `O=C(OCC1(COC(=O)c2cccnc2)CCCC(COC(=O)c2cccnc2)(COC(=O)c2cccnc2)C1O)c1cccnc1`, the activity, negative = cell killing in assay [1] (setting [5]) was -11.6%; in assay [1] (setting [6]), -18.7%; in assay [1] (setting [7]) it was 2.18%. The Potency entry with astro was “inactive”.
As for `O=C(Oc1ccccc1)c1ccccc1O`, the activity, negative = cell killing is -4.53% in assay [1] (setting [5]), 13.5% in assay [1] (setting [6]), -25.7% in assay [1] (setting [11]) and -8.91% in assay [1] (setting [7]). Also, the Potency result in the assay on astro is “inactive”. In addition, in assay [2], the max response is 9.53% and -0.74%. For the same compound, in assay [3], the compound was called inactive.
Take `COc1cc(C(=O)OC(COCCC(C)C)CN2CCOCC2)cc(OC)c1OC` (centres undefined): the activity, negative = cell killing in assay [1] (setting [5]) is -6.94%; in assay [1] (setting [6]) it was -4.84%; in assay [1] (setting [7]), -4.89%. The Potency entry with astro was “inactive”.
For `O=C(c1ccccc1)c1ccccc1`, the activity, negative = cell killing in assay [1] (setting [5]) is 2.19%; in assay [1] (setting [6]), 8.55%; in assay [1] (setting [11]), -8.04%; in assay [1] (setting [7]) it was -0.361%. For the same compound, the Potency entry in the assay on astro is “inactive”. The max response in assay [2] was -0.979% and 2.4%.
On to `CCOC(=O)[C@H](CCc1ccccc1)N[C@@H](C)C(=O)N(CC(=O)O)C1Cc2ccccc2C1`, for which the activity, negative = cell killing in assay [1] (setting [5]) was -1.19%; in assay [1] (setting [6]) it was -9.08%; in assay [1] (setting [7]), 19.3%. The Potency entry in the assay with astro is “inactive”.
Regarding `O=[N+]([O-])c1nccn1CO[C@@H](CO)[C@H](O)CO`, the activity, negative = cell killing in assay [1] (setting [5]) was -1.15%; in assay [1] (setting [6]), -7.16%; in assay [1] (setting [7]), -8.18%. In the assay on astro, the Potency result was “inactive”.
Take `CCCCC(CC)COC(=O)c1ccccc1C(=O)O` (centres undefined): the activity, negative = cell killing was -11.6% in assay [1] (setting [8]), -15.6% in assay [1] (setting [9]) and -7.68% in assay [1] (setting [10]). For the same compound, in the assay on astro, the Potency result was “inactive”. For the same compound, the max response in assay [2] was 1.45% and -0.807%.
Regarding `C[N+](C)(CCOc1ccccc1)Cc1cccs1`, the values for the activity, negative = cell killing in assay [1] (setting [5]), in assay [1] (setting [6]) and in assay [1] (setting [7]) were -1.12%, -8.83% and -14.1%, respectively. In the assay with astro, the Potency result is “inactive”.
As for `CO/N=C(/C(=O)N[C@@H]1C(=O)N2C(C(=O)[O-])=C(C[n+]3ccn4ncccc43)CS[C@H]12)c1nsc(N)n1`, the activity, negative = cell killing in assay [1] (setting [5]) is -6.03% and -3.53%; in assay [1] (setting [6]), -11.1% and -14%. In addition, in assay [1] (tumour line A), the Potency was 8.91 µM (active). Besides, the Potency entry in the assay with astro is “inactive”.
As to `O=C(O)CCC(=O)OC[C@@H](NC(=O)C(Cl)Cl)[C@H](O)c1ccc([N+](=O)[O-])cc1`, the results for the activity, negative = cell killing in assay [1] (setting [5]), in assay [1] (setting [6]) and in assay [1] (setting [7]) were -13.2%, -13.5% and -13.1%, respectively. The Potency result in the assay on astro is “inactive”.
Turning to `CC(=O)[C@@]1(O)CC[C@H]2[C@@H]3C[C@H](C)C4=CC(=O)CC[C@]4(C)[C@H]3CC[C@@]21C`, the activity, negative = cell killing in assay [1] (setting [5]) was -5.63%; in assay [1] (setting [6]), -15.6%; in assay [1] (setting [7]), -11.3%. Also, the Potency entry (in the assay on astro; in assay [4]) was “inactive” each time.
With `CC(=O)CC/C=C(\C)CC/C=C(\C)CC/C=C(\C)CCC=C(C)C`, the activity, negative = cell killing in assay [1] (setting [5]) is -12.4%; in assay [1] (setting [6]), -10.7%; in assay [1] (setting [7]), 4.26%. For the same compound, in the assay with astro, the Potency result was “inactive”.
On to `Cc1ccccc1N1CCN(CCc2nnc3n2CCCC3)CC1`, for which the activity, negative = cell killing in assay [1] (setting [5]) is -2%; in assay [1] (setting [7]) it was 19.6%. Also, the Potency result with astro is “inactive”.
Take `O=C(O)Cc1ccccc1Oc1ccc(Cl)cc1Cl`: the values for the activity, negative = cell killing in assay [1] (setting [5]), in assay [1] (setting [6]) and in assay [1] (setting [7]) were -7.43%, -9.2% and 1.53%, respectively. For the same compound, the Potency result in the assay on astro was “inactive”.
